In PubChem BioAssay AID463173 (ICCB-Longwood Screening Facility, Harvard Medical School, 2010):
Among all 52,000 compounds or so, about 4,300 (8.3%) were called active. Cut-off read from the data, not from the text of the source: active = survival mostly below about 52% (no sharp cut-off); inactive = mostly above about 56%. This excerpt belongs to a sample that is enriched for actives.

Test system: DeltatarO mutant
Assay: S. aureus survival, RN4220 and DeltatarO strains – OD600, teichoic acid synthesis inhibitors, primary screen (AID 463173)
Conditions: S. aureus RN4220 wild type/DeltatarO growth, OD600, 18 h, stronger effect = lower value, screened at 18.75 µg/mL (by protocol)

Row | Compound | survival
1 | CC1=C(c2ccc(C)c(C)c2)S(=O)(=O)N=C1N1CCC(C(=O)Nc2cccc(F)c2)CC1 | 79% (inactive)
2 | Cc1nnc(SCc2ccccc2)n1N | 61% (active)
3 | CC(=O)N1CCCc2cc(S(=O)(=O)N3CCC(C(=O)NCCC(C)C)CC3)ccc21 | 91% (inactive)
4 | CCN(CCCNC(=O)CN1N=C(c2ccccc2)CCC1=O)c1ccccc1 | -5% (active)
5 | Cc1ccc2c(c1C)NC(=O)CC2c1ccc(Cl)cc1Cl (centres undefined) | 4% (active)
6 | CCOc1ccc(NS(=O)(=O)c2ccc3nc(-c4ccccc4)[nH]c3c2)cc1 | 64% (inactive)
7 | O=C(/C(=N/O)n1cncn1)c1ccc(Cl)cc1Cl | 72% (inactive)
8 | COc1cc(OC)c(NC(=O)CSC2=Nc3ccccc3N=C(c3ccc(F)cc3)C2)cc1Cl | 65% (inactive)
9 | CCOC(=O)c1c(C)n(-c2ccccc2)c2ccc(OC(=O)c3ccccc3)cc12 | 3% (active)
10 | O=C(Nc1cccc2cccnc12)c1cccc2ccccc12 | 1% (active)
11 | COc1ccccc1CNS(=O)(=O)c1cc(Br)cc2c1N(C(=O)C1CC1)CC2 | 58% (inactive)
12 | O=C(Nc1cc(Cl)ccc1O)c1nc2ncccn2n1 | 74% (inactive)
13 | Cc1ccc(NC(=O)C(c2ccccc2)N2Cc3ccccc3C2=O)cc1Cl (centres undefined) | 75% (inactive)
14 | Cc1cccc(-c2nc(SCc3ccc(Br)cc3)n3[nH]c(=O)cc3n2)c1 | 92% (inactive)
15 | Cc1cccc(N2C(=O)C(CC(=O)Nc3ccc(F)cc3)N(C3CCCC3)C2=O)c1 (centres undefined) | 130% (inactive)
16 | Cc1ccc(CNC(=O)C2CCN(S(=O)(=O)c3cn(C)cn3)CC2)cc1 | 115% (inactive)
17 | COc1cccc2cc(C(=O)N3CCN(c4cc(C)ccc4C)CC3)c(=O)oc12 | 56% (inactive)
18 | Cc1cc(Cl)ccc1NC(=O)CCn1nc(C)c2c(C)n(-c3ccccc3)nc2c1=O | 72% (inactive)
19 | Cc1ccc(NC(=O)Cn2c(CCC(=O)O)ccc2-c2cccs2)cc1Cl | 59% (inactive)
20 | COC(=O)c1ccc(Cn2c(SCc3ccc(F)cc3)nc3ccncc32)cc1 | 54% (inactive)
21 | Cc1ccc2ncc(C(=O)c3ccc(C)c(C)c3)c(S(=O)(=O)c3ccccc3)c2c1 | 70% (inactive)
22 | CCc1ccc(NC(=O)CSc2nccn2C2CCCC2)cc1 | 70% (inactive)
23 | O=C(Cc1cccs1)NC1CC(=O)N(c2ccc(F)cc2)C1 (centres undefined) | 99% (inactive)

Row | Compound | survival
24 | Cc1cccc(NC(=O)CCn2nc(C)c3c(C)n(-c4ccccc4)nc3c2=O)c1C | 57% (inactive)
25 | CCC(=O)N1CCc2cc(S(=O)(=O)NC(CC(C)C)C(=O)NCc3cccc(OC)c3)ccc21 (centres undefined) | 73% (inactive)
26 | O=C(CN1C(=O)COc2ccc(S(=O)(=O)N3CCCCCC3)cc21)N1CCN(c2cccc(Cl)c2)CC1 | 95% (inactive)
27 | Cc1cc(C)c(S(=O)(=O)NCC(c2ccc(N(C)C)cc2)N2CCOCC2)c(C)c1 (centres undefined) | 69% (inactive)
28 | COc1ccc(NC(=O)CCS(=O)(=O)c2cccc3nonc23)cc1Cl | 68% (inactive)
29 | COc1ccc(S(=O)(=O)c2cn(C)c3cc(N4CCCCCC4)c(F)cc3c2=O)cc1 | 86% (inactive)
30 | CN(C)c1ccc(C(CNS(=O)(=O)c2ccc(F)cc2)N2CCc3ccccc32)cc1 (centres undefined) | 32% (active)
31 | CCOc1ccc(N(c2nc(-c3ccc(OC)c(OC)c3)no2)c2nc(-c3ccc(OC)c(OC)c3)no2)cc1 | 73% (inactive)
32 | COc1ccc(CCN(Cc2nc3ccccc3c(=O)[nH]2)C(=O)C(C)C)cc1 | 101% (inactive)
33 | CCOC(=O)C1CCN(C(=O)Cc2cccc3ccccc23)CC1 | 82% (inactive)
34 | CCC(Cn1nnc2ccccc2c1=O)NC(=O)Nc1cccc(C)c1C (centres undefined) | 55% (inactive)
35 | CC(=O)Nc1nonc1-c1nnc(SCC(=O)Nc2cc(C)cc(C)c2)n1C | 52% (inactive)
36 | CC(=O)Nc1ccc2c(c1)n(C)c(=O)n2C | 85% (inactive)
37 | CCc1ccc(NC(=O)CSc2nc(C)cc(COC)c2C#N)cc1 | 84% (inactive)
38 | Cc1ccc(NC(=O)N2CC3CCCN3c3ccccc32)c(C)c1 (centres undefined) | 86% (inactive)
39 | COc1ccc(NC(=O)c2cnc(N3CCCCC3)c3ccccc23)cc1Cl | 78% (inactive)
40 | CCOC(=O)c1ccc(Nc2c(-c3ccc(N(C)C)cc3)nc3nc[nH]n23)cc1 | 102% (inactive)
41 | CSc1ccc(CCNC(=O)c2ccc(-c3nc(COc4ccccc4)c(C)o3)cc2)cc1 | 91% (inactive)
42 | COc1ccc(C(=O)Nc2cc(NC(=O)c3ccco3)ccc2OC)cc1Cl | 54% (inactive)
43 | CC1=C(c2ccc(C(C)C)cc2)S(=O)(=O)NC1=NCc1ccccc1C | 77% (inactive)
44 | Cc1ccc(Cl)cc1N1CCN(C(=O)C2CCN(S(=O)(=O)Cc3ccccc3)CC2)CC1 | 72% (inactive)
45 | COc1cc(OC)c(C2Nc3ccccc3-c3nnc(SCc4ccccc4)nc3O2)cc1OC (centres undefined) | 54% (inactive)
46 | CC1CCN(CC(=O)N2CCCc3c2c(=O)oc2ccc(OCc4ccccc4)cc32)CC1 | 98% (inactive)

Row | Compound | survival
47 | CCOc1ccc(CCNc2ncnc3onc(-c4ccc(Cl)cc4)c23)cc1 | 76% (inactive)
48 | COc1ccc(NC(=O)c2ccc3c(=O)n4nc(Nc5cc(C)ccc5C)sc4nc3c2)cc1 | 116% (inactive)
49 | COc1cc(C)ccc1OCCSc1nnc(-c2ccc(C)cc2)o1 | 55% (inactive)
50 | Cc1ccc2c(c1)NC(=O)C(CC(=O)Nc1ccccc1Cl)O2 (centres undefined) | 77% (inactive)
51 | CCCOc1ccc(-c2cccc(NS(=O)(=O)c3cc(OC)ccc3OC)c2)nn1 | 99% (inactive)
52 | COc1ccc(C(=O)Oc2c(Sc3ccc(Cl)cc3)c(C)nn2C(C)(C)C)cc1OC | 56% (inactive)
53 | COc1ccccc1NC(=O)CCn1nc(-c2ccccc2)c2ccccc2c1=O | 42% (active)
54 | CCCC1=Nc2cc(C(=O)N3CCC(C(=O)OCC)CC3)ccc2Sc2ccccc21 | 79% (inactive)
55 | CCc1ccc2oc(C(=O)NCc3ccccc3)cc(=O)c2c1 | 66% (inactive)
56 | Cc1cccc(NC(=O)c2c(NC(=O)c3cccs3)sc3c2CCC(C)C3)c1 (centres undefined) | 60% (inactive)
57 | COc1ccccc1NC(=O)CSc1nc2nccnc2c(=O)n1CCc1c[nH]c2ccccc12 | 38% (active)
58 | CCc1ccccc1NC(=O)Nc1cc(C(=O)NCc2ccc(C)cc2)ccc1N1CCCC1 | 113% (inactive)
59 | Clc1cccc(CNCCCSc2nnnn2-c2ccccc2)c1 | 68% (inactive)
60 | CCOc1cc(C2Sc3ccccc3NC3=C2C(=O)c2ccccc23)ccc1O (centres undefined) | 48% (inactive)
61 | N#Cc1ccccc1NC(=O)C(=O)NCC(c1cccnc1)N1CCc2ccccc21 (centres undefined) | 53% (inactive)
62 | Cn1cccc1/C=N/NC(=O)c1ccccn1 | 77% (inactive)
63 | Cc1nc(N2CCOCC2)c2c(C(=O)N3CCN(c4cccc(C(F)(F)F)c4)CC3)c(C)oc2n1 | 105% (inactive)
64 | CCOC(=O)CNC(=O)N1CCN(S(=O)(=O)c2ccc3c(ccn3C)c2)CC1 | 32% (active)
65 | Cc1c(C)n(Cc2ccc(F)cc2)c2ccc(C(=O)N3CCN(c4ccc(Cl)cc4)CC3)cc12 | 83% (inactive)
66 | COc1ccc(NC(=O)Cn2ccn(-c3ccc(C)c(C)c3)c(=O)c2=O)cc1Cl | 72% (inactive)
67 | Cc1nc(-c2ccc(F)cc2)sc1CCNC(=O)c1ccco1 | 116% (inactive)
68 | Cc1ccccc1C(=O)Nc1ccc(OCc2cc(=O)n3cccc(C)c3n2)cc1 | 88% (inactive)
69 | Nc1nc(SC#CC(F)(F)F)ns1 | 13% (active)

Row | Compound | survival
70 | CC(C)OCCCN1C(=O)c2[nH]nc(-c3ccccc3O)c2C1c1ccc(OCc2ccccc2)cc1 (centres undefined) | 28% (active)
71 | Cc1ccc(-c2nnc(SCC(=O)N3CCCc4ccccc43)o2)cc1 | 63% (inactive)
72 | Cc1nnc(SCc2cc(=O)c3ccccc3[nH]2)s1 | 125% (inactive)
73 | Cn1c(CNc2nc(-c3ccccc3)cs2)nnc1SCC(=O)OC1CCCCC1 | 73% (inactive)
74 | CCOc1ccc(NC(=O)CCc2c(C)nc3cc(-c4ccccc4OC)nn3c2C)cc1 | 53% (active)
75 | Cc1ccc2c(=O)cc(C(=O)Nc3c(C(=O)c4ccccc4)oc4ccccc34)oc2c1C | 82% (inactive)
76 | COC(=O)c1ccc(NC(=O)CN(Cc2ccccc2)S(=O)(=O)c2ccc(C)cc2)cc1 | 42% (active)
77 | CCOC(=O)c1nc(Nc2ccc(C(C)=O)cc2)c2ccccc2n1 | 49% (inactive)
78 | O=C(Nc1ccc(Cl)c(C(F)(F)F)c1)c1ccc2c(c1)CCN2S(=O)(=O)c1ccccc1 | 43% (active)
79 | CN(C)c1ccc(CNC(=O)CCCN2C(=O)CCn3nc(-c4cn(C)c5ccccc45)cc32)cc1 | 17% (active)
80 | O=C(NCCCc1ccccc1)C1CCN(C(=O)N2CCOc3ccc(Cl)cc32)CC1 | 46% (active)
81 | CCCc1cc(=O)[nH]c(Nc2cc(Cl)ccc2OC)n1 | 68% (inactive)
82 | Cc1ccc(CCNC(=O)c2ccc3c(c2)N(Cc2ccc(F)cc2)CCS3)cc1 | 71% (inactive)
83 | O=C(Cn1nnc2sc3c(c2c1=O)CCCC3)Nc1ccc(F)c(Cl)c1 | 36% (active)
84 | CN(C)CCCNc1c2c(nc3cc(-c4cccc(F)c4)nn13)CCC2 | 103% (inactive)
85 | COCCNC(=O)c1ccc2c(c1)N(Cc1c(F)cccc1Cl)C(=O)c1ccccc1S2 | 78% (inactive)
86 | CCOc1ccc(-c2nn(CC(=O)NC3CCCCC3)c3c2cnc2ccc(C)cc23)cc1 | 107% (inactive)
87 | COC(=O)c1ccc(Cn2c(SCC(=O)N(C)c3ccccc3)nc3ccccc32)cc1 | 60% (inactive)
88 | CCN(CC)S(=O)(=O)c1ccc2c(c1)c(=O)c(C(=O)NCc1ccccc1Cl)cn2C | 61% (inactive)
89 | Cc1cc(C)cc(Oc2nc3c(c(=O)n(C)c(=O)n3C)n2Cc2ccc(F)cc2)c1 | 76% (inactive)
